In all, about 33,000 sequences were measured (“E-score (-0.5 to 0.5)”: median about -0.011, highest 2% from about 0.28 on). This excerpt belongs to a sample that is enriched for the highest values.
Molecular target: T1, Gcr1 (UniProt P07261)
T1 sequence: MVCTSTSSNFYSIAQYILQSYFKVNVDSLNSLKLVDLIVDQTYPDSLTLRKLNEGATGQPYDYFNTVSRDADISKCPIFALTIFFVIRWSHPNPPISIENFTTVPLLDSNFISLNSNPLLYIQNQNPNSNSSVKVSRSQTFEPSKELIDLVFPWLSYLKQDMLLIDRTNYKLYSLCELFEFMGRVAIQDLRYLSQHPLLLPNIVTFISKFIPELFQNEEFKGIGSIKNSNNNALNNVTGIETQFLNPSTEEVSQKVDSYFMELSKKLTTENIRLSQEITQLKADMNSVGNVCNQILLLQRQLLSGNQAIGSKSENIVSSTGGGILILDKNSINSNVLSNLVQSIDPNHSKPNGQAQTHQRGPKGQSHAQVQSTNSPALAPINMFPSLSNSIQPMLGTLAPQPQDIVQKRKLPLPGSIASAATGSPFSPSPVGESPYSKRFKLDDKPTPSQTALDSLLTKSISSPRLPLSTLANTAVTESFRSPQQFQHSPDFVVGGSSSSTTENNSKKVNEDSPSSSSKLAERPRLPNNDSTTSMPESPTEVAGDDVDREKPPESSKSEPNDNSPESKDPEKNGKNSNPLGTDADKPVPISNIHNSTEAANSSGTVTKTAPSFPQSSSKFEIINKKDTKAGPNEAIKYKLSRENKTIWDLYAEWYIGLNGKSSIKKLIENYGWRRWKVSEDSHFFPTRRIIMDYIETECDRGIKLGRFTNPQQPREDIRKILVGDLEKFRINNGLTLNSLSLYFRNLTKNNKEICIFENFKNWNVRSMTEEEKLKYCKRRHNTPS
Experiment: PBM E-score (8-mer binding enrichment) (E-score (-0.5 to 0.5)); higher = stronger / more preferred TF binding
Conditions: protein concentration: 100 nM; construct: GST-full length
In short: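 Each ungapped eight-base word and its reverse complement, pooled, received an E-score from the Universal PBM Analysis Suite. Underlying scans, normalised with masliner, recorded fluorescent anti-GST bound to GST-tagged yeast transcription factors. These were applied at about 100-200 nM to universal all-10-mer Agilent arrays double-stranded by primer extension.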

| Sequence | PBM E-score |
| --- | --- |
| ATGGGGTA | -0.128 |
| ACTTCGTA | 0.0106 |
| ACGCAACC | 0.121 |
| CACGCTGA | -0.0481 |
| CATTGGAA | 0.106 |
| AGGTTGCG | 0.136 |
| TCGCCTAA | 0.0844 |
| AGGGAAGG | -0.218 |
| GGGTTAAC | 0.0316 |
| TAAGATCA | 0.157 |
| ACACACTC | 0.0505 |
| GAGGTGCC | 0.281 |
| AGGCGCAG | 0.157 |
| AGCATAAT | -0.00272 |
| AGTGGCAC | 0.15 |
| AAGTGGAT | 0.136 |
| CTGGCTTC | 0.362 |
| TGTTCCAA | 0.112 |
| CCTATAGA | 0.286 |
| TGCATCCA | 0.182 |
| CGGTTAGC | -0.0704 |
| GGCAACCC | 0.176 |

| Sequence | PBM E-score |
| --- | --- |
| CCCGAGAC | 0.0132 |
| TGATTCCA | 0.0933 |
| GCTCCGGA | 0.121 |
| CGGAAGGC | 0.00052 |
| CACCACTA | 0.298 |
| AAAGCCAC | 0.0178 |
| ATCCCCGA | 0.0266 |
| CGGGCTGA | -0.241 |
| AACTAGGC | 0.122 |
| ATTCGAAT | 0.0645 |
| CAGGAACG | 0.118 |
| AGCGTCTC | 0.22 |
| CATTCCTA | -0.0304 |
| CACAAGAA | 0.275 |
| AAAGCTAC | -0.0941 |
| CTCCCAAG | 0.0273 |
| ACGGTTGC | -0.264 |
| ATTCCTAC | 0.0721 |
| TTCCAGAA | 0.287 |
| GCATCCAC | 0.452 |
| AAGCTGCC | 0.347 |
| CCGCCCAC | 0.0451 |

| Sequence | PBM E-score |
| --- | --- |
| CGCTTCCC | 0.273 |
| CGACCCAC | -0.0741 |
| GATCTGAA | -0.0028 |
| ATAGCCAG | 0.0137 |
| TCCTAGAA | 0.174 |
| CTGGACGA | -0.0396 |
| ACACGAAG | 0.238 |
| GCGGGCAA | -0.146 |
| CAGATTCA | -0.0169 |
| ATGGCTTC | 0.3 |
| CAAGCGGA | -0.137 |
| CGTGGAAG | 0.0771 |
| GGTATCGA | 0.00098 |
| AAATGGGA | 0.194 |
| AGCCAGAA | 0.13 |
| GAACGCTA | -0.111 |
| TAGCCTGA | -0.232 |
| GCAGCCAA | 0.395 |
| AGTGTCAG | -0.142 |
| GGTGAGGA | -0.0681 |
| AACGTCTT | 0.158 |
| CCAGCCAA | -0.11 |

| Sequence | PBM E-score |
| --- | --- |
| ACGCAGCT | 0.308 |
| AACATTTC | -0.0184 |
| CCAGGCCG | -0.117 |
| GGATCCCC | 0.362 |
| GGTCGATA | -0.135 |
| TAAGCCAA | 0.0672 |
| ACGAAGCT | 0.399 |
| ATGCTAGG | -0.0494 |
| TCATCTAA | -0.0664 |
| GAACCCGA | 0.195 |
| CTATAGAC | -0.109 |
| CGCTTCCA | 0.351 |
| ACGCCGGA | 0.0899 |
| CAGGCCCG | -0.263 |
| GGTTCCAC | 0.305 |
| ACAGGATA | 0.177 |
| AAAGCCCC | -0.121 |
| GTTCTCCA | -0.137 |
| GACCCCCC | -0.241 |
| CACGGAGC | 0.101 |

From the supplement of paper PMC3334620
